From PubChem
PostGolgi yeast = growth inhibition of a yeast mutant, post-Golgi transport screen | AID 739 | actives 0.9% (n = 98,000) | inhibition, % at 10 µM | post-Golgi transport phenotypic cell assay;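 note: yeast cells grown in 1536-well plates; yeast grown about 18 h at 30C before absorbance read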
CYP2C19 activ = cytochrome P450 2C19 (human) activation | recombinant CYP2C19, luciferin-H EGE luminescence; active compounds read high; 0 = fully inhibited enzyme, 1 = untreated enzyme | P33261 | activation factor at 5 µM | 96,000 tested, under 10 active;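 active = activation factor of at least 2 at 5 µM in the primary screen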
CYP2C9 inh = inhibitors of human CYP2C9; P11712; CYP2C9 Supersomes, luciferin-H conversion, luminescence; inhibition, % at 5 µM; actives 20% (n = 96,000); AID 777;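 active = blocking of liver enzyme CYP2C9 beyond about 50% at 5 µM, limit read from the data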
Target sequence (P11712 whole entry, looked up): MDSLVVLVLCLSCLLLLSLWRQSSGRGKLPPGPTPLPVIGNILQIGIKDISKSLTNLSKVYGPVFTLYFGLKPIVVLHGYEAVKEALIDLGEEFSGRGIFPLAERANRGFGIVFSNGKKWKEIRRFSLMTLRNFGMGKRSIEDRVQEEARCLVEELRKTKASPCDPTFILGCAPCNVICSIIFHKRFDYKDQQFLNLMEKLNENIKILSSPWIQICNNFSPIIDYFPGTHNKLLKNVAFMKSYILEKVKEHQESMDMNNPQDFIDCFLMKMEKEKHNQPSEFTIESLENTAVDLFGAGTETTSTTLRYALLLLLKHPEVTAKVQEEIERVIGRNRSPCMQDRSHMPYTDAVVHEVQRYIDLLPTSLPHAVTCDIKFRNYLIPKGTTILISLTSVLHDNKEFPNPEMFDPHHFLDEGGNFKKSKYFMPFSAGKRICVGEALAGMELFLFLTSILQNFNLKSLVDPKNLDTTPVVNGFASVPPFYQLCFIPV
PostGolgi ctrl = growth of the yeast control strain, post-Golgi counter-screen; efflux-deficient yeast background strain, growth absorbance A615, 16 h; inhibition, % at 10 µM; actives 5% (n = 98,000); AID 738
CYP2C19 inhib = inhibitors of human CYP2C19; actives 21% (n = 96,000); inhibition, % at 5 µM; P33261; AID 778; CYP2C19 Supersomes, luciferin-H EGE luminescence, 30 min;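 active = CYP2C19 inhibition above a set limit at 5 µM in the primary screen, cut at about 50% in these data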
CYP2C9 activ = increases human cytochrome P450 2C9 activity; AID 1024; recombinant CYP2C9, luciferin-H conversion, luminescence; active compounds read high; factor 1 = untreated enzyme, 0 = blocked; activation factor at 5 µM; actives 1.4% (n = 96,000);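 active = activation factor of 2 or more for CYP2C9 at a 5 µM dose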
Hits are given with their value; n = inactive; x = not tested or not shown. An excerpt weighted towards active compounds, which were near 32% of everything screened. Cut-off read from the data, not from the text of the source, unless noted: active = inhibition above about 30%; inactive = the rest.

SMILES | PostGolgi yeast | CYP2C19 activ | CYP2C9 inh | PostGolgi ctrl | CYP2C19 inhib | CYP2C9 activ
Cc1ccc2cc(C#N)c(N3CCCN(S(=O)(=O)c4ccccc4)CC3)nc2c1 | n | n | n | n | n | n
Cc1c(C(=O)O)nn(-c2ccccc2)c(=O)c1C#N | n | n | n | n | n | n
Cc1cc(N2CCC(C(=O)N3CCN(c4cccc(C)c4C)CC3)CC2)n2ncnc2n1 | n | n | n | n | n | n
O=C(COC(=O)CNC(=O)c1ccc(Br)o1)Nc1ccc2c(c1)OCCO2 | n | n | n | n | n | n
C=CCSc1nc2c(c(=N)n1CC=C)C1CCCC1S2 (stereo not drawn) | n | n | n | n | n | n
COCCCn1cc(C(=O)c2cc(OC)ccc2OCC(=O)Nc2cc(C)on2)cc(C#N)c1=O | n | n | 56.9 | n | 50.4 | n
CCCN1C=CC(=C2C(=O)c3ccccc3C2=O)C=C1 | n | n | 58 | n | 76 | n
O=C(CSc1ncn(-c2ccccc2)n1)c1cccs1 | n | n | 71.0 | n | 94.0 | n
COc1cccc(C(=O)N2CCN(Cc3ccccc3C(F)(F)F)CC2)c1 | n | n | n | n | 95.0 | n
Cn1c(/C=C/c2ccc([N+](=O)[O-])o2)nc2ccccc2c1=O | 62 | x | n | 41 | x | n
Cc1cccc(Nc2nc(-c3ccccn3)cs2)n1 | n | n | 52 | n | 58 | n
CC1CCc2c(sc3nc(SCC(=O)NCc4ccco4)nc(N)c23)C1 (stereo not drawn) | n | n | 60.8 | n | n | n
CCCCN(CCCC)S(=O)(=O)c1ccc(NC(=O)CN2CCOCC2)cc1 | n | n | 91.0 | n | 72.5 | n
Cc1cc(C(=O)OCC(=O)Nc2cc(S(=O)(=O)N3CCOCC3)ccc2Cl)c(C)o1 | n | n | 79.6 | n | 51.8 | n
c1ccc2c(c1)nc(N1CCOCC1)c1nncn12 | n | n | n | n | n | n
Cc1cc2ncc(-c3ncc(C(F)(F)F)cc3Cl)cn2n1 | n | n | n | n | n | n
Cc1cc(C)n2nc(SCc3nc4ccccc4[nH]3)nc2n1 | n | n | n | n | 71 | n
CC1=CCC2C(=O)N(c3ccc4ccccc4n3)C(=O)C2C1 (stereo not drawn) | n | n | n | n | 62.0 | n
Cc1occc1C(=O)Nc1cc(C(F)(F)F)ccc1Cl | n | n | n | n | n | n
CC(NC(=O)c1cccs1)C(=O)NC1=NCCS1 (stereo not drawn) | n | n | n | n | n | n
CCc1cccc(CC)c1NC(=O)c1cccc(NC(=O)c2ccccc2)c1 | n | n | 73.9 | n | n | n
COC(=O)c1cc2ccsc2n1Cc1nc(-c2ccc(OC)cc2)oc1C | n | n | 59 | n | n | n
O=S(=O)(Nc1ncn[nH]1)c1ccc(Cl)cc1 | n | n | n | n | 82.9 | n
CCCN(CCC)CCCNC(=O)c1cc2cc3ccc(OC)cc3nc2o1 | n | n | n | 40 | n | n
COc1ccc(OC)c(NC(=O)CSc2ccc3ccccc3c2)c1 | n | n | n | 40 | n | n
SMILES | PostGolgi yeast | CYP2C19 activ | CYP2C9 inh | PostGolgi ctrl | CYP2C19 inhib | CYP2C9 activ
CCN1C(=O)c2ccc(C(=O)NCc3ccccc3)cc2C1=O | 42 | n | n | n | n | n
CCOC(=O)c1nn(-c2ccc(Br)cc2)cc1C(=O)c1cccc2ccccc12 | n | n | n | 31.1 | n | n
COC(=O)c1ccc(NC(=O)C2CC2)o1 | n | n | n | n | n | n
COc1ccc(-n2c(SC3CCOC3=O)nc3ccccc3c2=O)cc1OC (stereo not drawn) | n | n | 69.2 | n | n | n
C=CCSc1nc2sc(C)c(C)c2c(=O)[nH]1 | n | x | x | n | x | x
c1cn(CC2(Cn3ccnc3)COC2)cn1 | n | n | n | n | n | n
C/C(=N/Nc1nc(-c2ccc(Cl)cc2)cs1)c1cccs1 | n | n | n | n | n | n
Cc1c(Br)ccc(NC(=O)CCN2C(=O)C3C4CCC(C4)C3C2=O)c1C (stereo not drawn) | n | n | n | n | n | n
CCOC(=O)CSc1nnc(-c2ccc(OC)cc2OC)o1 | n | n | n | n | n | n
Cc1nnc(SCc2cn3ccsc3n2)n(N)c1=O | n | n | n | n | n | n
C=CCOc1ccc(NC(=O)C(=O)NCCCn2ccnc2)cc1 | n | n | n | n | n | n
CCNC(=O)Nn1c(-c2ccccc2)nc2ccccc2c1=O | n | n | n | n | n | n
CCC(C)N(NC(C)=O)c1nc(Cl)nc(NC(C)C)n1 (stereo not drawn) | n | n | n | n | n | n
COc1ccc(CCNC(=O)c2cnn3c(C(F)F)cc(C)nc23)cc1OC | n | n | n | n | 52 | n
Cc1csc(NC(=O)c2cccc(S(=O)(=O)N3CCCCC3)c2)n1 | n | n | n | n | n | n
O=C1c2ccccc2C(=O)N1SC1CCCCC1 | n | n | 82 | n | n | n
COc1cccc(C(=O)N2CCN(S(C)(=O)=O)CC2)c1 | n | n | n | n | n | n
O=C(O)Cn1c(O)c(C=Nc2ccccc2)sc1=S | n | n | n | n | n | n
CCCCC(CC)C(=O)Nc1ccccc1C#N (stereo not drawn) | n | n | n | n | 53 | n
O=S(=O)(c1ccc(Cl)c(Cl)c1)c1snnc1-c1ccccc1 | n | n | 90 | 52 | 99 | n
Cc1ccc(C2(C(F)(F)F)NC(=O)N3CCCN=C3S2)cc1 (stereo not drawn) | n | n | n | n | 76 | n
Cc1ccc2nc(NC(=O)CN(C)S(=O)(=O)c3ccc(Br)s3)sc2c1 | n | n | n | 34.6 | n | n
Cc1ccc(NC(=S)N/N=C/c2ccc(OCCC(C)C)cc2)c(C)c1 | n | n | 65 | n | n | n
CC(C)(C)c1cc(CN2CCCC(O)C2)c(O)c(C(C)(C)C)c1 (stereo not drawn) | n | n | n | n | n | n
O=C(NCc1cccnc1)/C(=C/c1ccc(-c2ccc(Cl)cc2)o1)S(=O)(=O)c1ccccc1 | n | n | n | n | 67 | n
SMILES | PostGolgi yeast | CYP2C19 activ | CYP2C9 inh | PostGolgi ctrl | CYP2C19 inhib | CYP2C9 activ
CC1(C)Cc2c(c(N3CCOCC3)nc3sc4c(=O)[nH]cnc4c23)CS1 | n | n | n | n | n | n
CC(C)=CCC/C(C)=C/CN(CC(C)O)CC(C)O (stereo not drawn) | n | n | n | n | n | n
N#CC(c1cccc(C(F)(F)F)c1)(c1ncc(C(F)(F)F)cc1Cl)N1CCOCC1 (stereo not drawn) | n | n | n | n | 52 | n
COc1ccc2ccccc2c1C1CC(=O)N2CN(Cc3ccco3)CSC2=C1C#N (stereo not drawn) | n | n | 86 | n | 55 | n
C=CCn1c(CCNC(=O)c2ccccc2F)nnc1SCC(=O)Nc1nc(C)cs1 | n | n | 50.5 | n | n | n
Cn1c(SCC(=O)Nc2ccccc2F)nnc1-c1cc2ccccc2o1 | n | n | n | n | n | n
